Inconclusive results are not listed. A call without a number means that no potency is given here. Calls of active or inactive are those of the source. Calls follow the shape of the full dose curve.
Potency is read from the fitted curve at half-maximal effect.

Sequence of Cytochrome P450 1A2 (Homo sapiens) (P05177 whole entry, looked up): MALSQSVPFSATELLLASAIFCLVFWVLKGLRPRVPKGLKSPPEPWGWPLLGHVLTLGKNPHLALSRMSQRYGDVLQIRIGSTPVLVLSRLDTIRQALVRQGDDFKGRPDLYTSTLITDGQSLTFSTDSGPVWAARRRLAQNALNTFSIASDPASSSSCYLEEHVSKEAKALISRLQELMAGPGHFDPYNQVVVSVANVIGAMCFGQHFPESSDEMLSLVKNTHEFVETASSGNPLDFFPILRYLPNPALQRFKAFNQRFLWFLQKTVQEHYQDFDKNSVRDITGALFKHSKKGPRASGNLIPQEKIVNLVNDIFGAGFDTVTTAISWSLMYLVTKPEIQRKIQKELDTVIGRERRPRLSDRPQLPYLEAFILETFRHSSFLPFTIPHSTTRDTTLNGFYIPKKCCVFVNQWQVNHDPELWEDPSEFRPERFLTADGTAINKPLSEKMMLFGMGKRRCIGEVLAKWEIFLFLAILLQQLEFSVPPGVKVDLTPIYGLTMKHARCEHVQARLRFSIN

The experiment has as its target Cytochrome P450 1A2 (Homo sapiens) (UniProt P05177). In words: p450-cyp1a2 (AID 410). The note with it: recombinant CYP1A2, luciferin-ME demethylation, luminescence; series mostly up to 25.6 µM. The protocol:
The P450 gene superfamily is involved in metabolism and the clearance of xenobiotics. This assay used human CYP1A2 to measure the demethylation of luciferin 6' methyl ether (Luciferin-ME; Promega-Glo) to luciferin. The luciferin is then measured by luminescence after the addition of a luciferase detection regeant. Luciferin-ME concentration in the assay was equal to its Km for CYP1A2.
NCGC Assay Protocol Summary:
Two uL of enzyme and substrate mix (final concentrations: 20nM CYP1A2, 100uM Luciferin-ME, 100mM KPO4) were dispensed into a white, solid bottom 1536-well microtiter plate. 23nL of compound was transferred by a pin tool. The plate was incubated at room temperature for 10 min. Two uL of an NADPH regeneration solution (Promega supplied reagent) was dispensed and the reaction was allowed to continue for 60 min at room temperature. Then the reaction was stopped by reconstituted detection reagent. After another 20 min of incubation the plate was read on the ViewLux (Perkin Elmer) at 60 sec exposure and 2x2 binning. This protocol was carried out with Promega-Glo reagents and further information can be found at http://www.promega.com/tbs/tb325/tb325.pdf. Data were normalized to the to AC100 inhibition (57 uM furafylline).
As to `CC[C@H](CO)NCCN[C@@H](CC)CO`, the Potency entry is “inactive”.

`NCCC(=O)N[C@@H](Cc1cnc[nH]1)C(=O)O`: the Potency entry was “inactive”.

Take `NS(=O)(=O)c1cc2c(cc1C(F)(F)F)N[C@H](Cc1ccccc1)NS2(=O)=O`: the Potency is 15.8 µM (active).

In the case of `O=C(O)[C@@H](O)[C@@H](O)[C@@H](O[C@H]1O[C@@H](CO)[C@@H](O)[C@@H](O)[C@@H]1O)[C@@H](O)CO`, the Potency result is “inactive”.

As to `C=Cc1c(C)c2cc3nc(cc4[nH]c(cc5nc(cc1[nH]2)C(C)=C5CCC(=O)O)c(CCC(=O)OC)c4C)[C@@]1(C)C3=CC=C(C(=O)OC)[C@H]1C(=O)OC` (tested in a mixture with another compound), the Potency was 3.98 µM (active).

Turning to `CN(C/C=C\c1ccccc1)Cc1cccc2ccccc12`, the Potency was 2 µM (active).

For the molecule `C[C@@H]1C(=O)O[C@@H]2C[C@]34[C@H]5C[C@@H](C(C)(C)C)[C@@]36[C@@H](OC(=O)[C@@H]6O)O[C@@]4(C(=O)O5)[C@@]12O`, the Potency entry is “inactive”.

As for `C[C@H](C(=O)O)c1cccc(Oc2ccccc2)c1`, the Potency result is “inactive”.

Take `C[C@H](CCC(=O)NCC(=O)O)[C@H]1CC[C@H]2[C@H]3[C@@H](C[C@@H](O)[C@]12C)[C@]1(C)CC[C@H](O)C[C@@H]1C[C@@H]3O`: the Potency result was “inactive”.

`C[C@@H]1[C@H]2CC[C@@H]3[C@@H]4CC=C5C[C@@H](N(C)C)CC[C@]5(C)[C@@H]4CC[C@@]32CN1C`: the Potency entry was “inactive”.

With `Cc1cccc(C)c1NC(=O)[C@H](C)N`, the Potency entry is “inactive”.

As for `CN1C(=O)C[C@H](c2ccccc2)C1=O`, the Potency result is “inactive”.

On to `CC[C@H](C)C(=O)O[C@@H]1C[C@H](C)C=C2C=C[C@H](C)[C@@H](CC[C@H]3C[C@@H](O)CC(=O)O3)[C@H]21`, for which the Potency entry was “inactive”.

On to `COC(=O)C1=C(C)NC(C)=C(C(=O)OC(C)C)[C@H]1c1cccc2nonc12`, for which the Potency is 12.6 µM (active).

Turning to `C[C@@H]1CCc2cc(F)cc3c(=O)c(C(=O)O)cn1c23`, the Potency was 12.6 µM (active).

Take `COc1c(O[C@H]2O[C@@H](CO)[C@@H](O)[C@@H](O)[C@@H]2O)cc2c(c1OC)-c1ccc(SC)c(=O)cc1[C@H](NC(C)=O)CC2`: the Potency result was “inactive”.

Consider `CCN(CC)CCOC(=O)[C@@H](c1ccccc1)C1CCCCC1`, for which the Potency is 1.26 µM (active).

Consider `COc1ccc(CNc2ncncc2-c2ccccc2CN(C)C)c(OC)c1`, for which the Potency was 15.8 µM (active).

`Cc1cc2ccc(=O)oc2cc1OC[C@@H](O)C(C)(C)O`: the Potency is 39.8 µM (active).

Turning to `O=C(O)c1cc2ccccc2c(Cc2cc3ccccc3c(C(=O)O)c2O)c1O` (tested in a mixture with another compound), the Potency result is “inactive”.

For `Cc1onc(-c2c(Cl)cccc2Cl)c1C(=O)N[C@H]1C(=O)N2[C@H]1SC(C)(C)[C@H]2C(=O)O`, the Potency result is “inactive”.

Turning to `NC(=O)c1ncn([C@H]2O[C@@H](CO)[C@@H](O)[C@@H]2O)n1`, the Potency entry is “inactive”.

As to `Cc1c(O)c(=O)n(-c2ccccc2)n1C`, the Potency entry was “inactive”.

With `C=C(C)[C@H]1CC[C@]2(CO)CC[C@]3(C)[C@@H](CC[C@H]4[C@@]5(C)CC[C@@H](O)C(C)(C)[C@@H]5CC[C@@]43C)[C@H]12`, the Potency entry was “inactive”.

As to `CC(=O)OCC(=O)[C@@]1(O)[C@H](C)C[C@@H]2[C@H]3CCC4=CC(=O)C=C[C@]4(C)[C@]3(F)[C@@H](O)C[C@@]21C`, the Potency entry was “inactive”.

Take `Cc1noc(C)c1-c1nc(Nc2ccncc2)c2ccccc2n1`: the Potency is 0.1 µM (active).

For `CN(C)CCO[C@@H](c1ccc(Cl)cc1)c1ccccn1`, the Potency entry was “inactive”.

Consider `C[C@@H](Cc1cccc(C(F)(F)F)c1)NCCOC(=O)c1ccccc1`, for which the Potency is 0.794 µM (active).

`Nc1c(O)cccc1C(=O)C[C@@H](N)C(=O)O`: the Potency entry was “inactive”.

Consider `CN1CCC2(CC1)CCN(C(=O)c1ccncc1)CC2`, for which the Potency result was “inactive”.

For `CC1(C)O[C@@H]2C[C@H]3[C@H]4C[C@H](F)C5=CC(=O)CC[C@]5(C)[C@@H]4[C@H](O)C[C@]3(C)[C@]2(C(=O)CO)O1`, the Potency entry was “inactive”.

As to `O=C(c1cc(C(F)(F)F)cc(C(F)(F)F)c1)N1CCC[C@@]2(CCN(c3ccccn3)C2)C1`, the Potency was 25.1 µM (active).

As to `O=C1C=CC(=O)c2c1ccc1c2ccc2ccccc21`, the Potency was 0.794 µM (active).

`FC(F)(F)c1ccccc1-c1ccc2ncnc(NC3CCNCC3)c2c1`: the Potency was 20 µM (active).

In the case of `C[N+]12CCC(CC1)[C@@H](OC(=O)C(O)(c1ccccc1)c1ccccc1)C2`, the Potency entry was “inactive”.

With `CNC[C@H](O)c1ccc(OC(=O)C(C)(C)C)c(OC(=O)C(C)(C)C)c1`, the Potency entry is “inactive”.

Turning to `COc1cccc(-c2nc(NCCc3c[nH]c4ccc(OC)cc34)c3ccccc3n2)c1`, the Potency is 1.58 µM (active).

As to `CC(C)(N=NC(C)(C)C(=N)N)C(=N)N`, the Potency entry is “inactive”.

Regarding `C#C[C@@]1(OC(C)=O)CC[C@@H]2[C@@H]3CCC4=C[C@@H](OC(C)=O)CC[C@H]4[C@H]3CC[C@]21C`, the Potency entry is “inactive”.

Consider `COc1cc(N)c(Cl)cc1C(=O)N[C@H]1CCN(CCCOc2ccc(F)cc2)C[C@H]1OC`, for which the Potency entry was “inactive”.

The values above are taken from PubChem BioAssay (NCATS).
